{"source": "the supplement of paper PMC4723716", "note": "Over roughly 3,600 compounds, “viability index relative to DMSO control” has its median near 0.81; the lowest 2% begin near 0.13. Only a selection was taken, and the lowest values are over-represented in it overall.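 Note: Saponin-lysis sexual stage assay in serum-free medium: MitoTracker Red CMXRos staining plus saponin, high-content imaging, particle count per well divided by plate mean of DMSO wells.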"}
{"test_system": "Plasmodium falciparum NF54 stage V gametocytes", "assay": "viability index relative to DMSO control (fraction); higher = less gametocyte killing", "conditions": "1.25 µM, incubation time: 72 h"}
{"molecule": "Cc1n(C)c2ccccc2[n+]1CC(=O)c1ccccc1", "viability index": 0.785}
{"molecule": "CCC(=O)NC(c1cccc([N+](=O)[O-])c1)c1ccc2cccnc2c1O", "note": "(configuration not stated)", "viability index": 1.12}
{"molecule": "COc1ccc(-c2cc(C3CCN(c4nc(N)c5cc(OC)c(OC)cc5n4)CC3)n[nH]2)cc1OC", "viability index": 1.17}
{"molecule": "S=C(NN=CC=NNC(=S)Nc1ccccc1)Nc1ccccc1", "viability index": 0.104}
{"molecule": "OC(COc1ccc(OCC(O)CN2CCN(C3c4ccccc4-c4ccccc43)CC2)cc1)CN1CCN(C2c3ccccc3-c3ccccc32)CC1", "note": "(configuration not stated)", "viability index": 0.754}
{"molecule": "O=C(CSc1nc2ccccc2c(=O)n1CCCN1CCOCC1)Nc1cccc(S(=O)(=O)N2CCCCCC2)c1", "viability index": 0.969}
{"molecule": "O=C(CN(CCN1CCOCC1)S(=O)(=O)c1ccccn1)N1CCN(C(c2ccccc2)c2ccccc2)CC1", "viability index": 0.637}
{"molecule": "S=C(NN=Cc1ccccn1)NC1CC2CC1C1C=CCC21", "note": "(configuration not stated)", "viability index": 0.397}
{"molecule": "CCN(CC)c1ccc(N=Cc2ccc(Sc3nc4ccccc4s3)o2)cc1", "viability index": 1.17}
{"molecule": "O=C1CN(C(=O)CCC2CCCC2)C(c2ccc(F)cc2)c2cc(Cl)ccc2N1", "note": "(configuration not stated)", "viability index": 0.751}
{"molecule": "Cc1ccc2ccc3ccc(C)nc3c2n1", "viability index": 0.0302}
{"molecule": "Cc1oc2c(c1C(=O)NCCCn1ccnc1)C(=O)c1ccccc1C2=O", "viability index": 0.0826}
{"molecule": "COc1cc(C=C(C#N)c2nc3ccccc3[nH]2)ccc1OCc1ccccc1Cl", "viability index": 0.678}
{"molecule": "Oc1cccc(Nc2nc(NCc3ccco3)c3ccccc3n2)c1", "viability index": 0.595}
{"molecule": "O=C(Nc1ccc(-n2cnnn2)cc1)C1CCN(Cc2cc3ccccc3o2)CC1", "viability index": 0.942}
{"molecule": "CC(C)c1nc(N2CCN(C(=O)Nc3ccccc3)CC2)c(C#N)c2c1COC(C)(C)C2", "viability index": 0.0954}
{"molecule": "O=[N+]([O-])c1cccc(Cl)c1N1CCN(S(=O)(=O)Cc2ccccc2)CC1", "viability index": 1}
{"molecule": "CCCOC(=O)C1=C(C)NC2=C(C(=O)CC(c3ccc(OC)c(OC)c3)C2)C1c1ccc([N+](=O)[O-])cc1", "note": "(configuration not stated)", "viability index": 0.514}
{"molecule": "O=[N+]([O-])c1ccc(-c2ccc(C=NNc3nc(Nc4ccccc4)nc(Nc4ccccc4)n3)o2)cc1", "viability index": 0.626}
{"molecule": "O=C(C1CCN(c2nnnn2-c2ccccc2)CC1)N1CCc2ccccc2C1", "viability index": 0.826}
{"molecule": "CCOC(=O)C1=C(C)NC2=C(C(=O)CC(c3ccc(OC)c(OC)c3)C2)C1c1ccccc1OC", "note": "(configuration not stated)", "viability index": 0.68}
{"molecule": "c1ccc(Nc2nc(-c3ccccn3)cs2)nc1", "viability index": 0.0653}
{"molecule": "CCc1ccc2c(c1)C1(NN=C(c3ccc(C)cc3)S1)C(=O)N2", "note": "(configuration not stated)", "viability index": 0.127}
{"molecule": "O=C(Nc1ccc2oc(-c3cccc4ccccc34)nc2c1)c1ccc([N+](=O)[O-])o1", "viability index": 0.0679}
{"molecule": "Oc1ccc2ccccc2c1CNc1nc2ccccc2[nH]1", "viability index": 0.865}
{"molecule": "CC(=O)N(C1=C(N2CCOCC2)C(=O)c2ccccc2C1=O)c1ccc(I)cc1", "viability index": 0.14}
{"molecule": "Cc1ccc(-c2noc(C3CCN(C(=O)Nc4ccc(C#N)cc4)CC3)n2)o1", "viability index": 0.957}
{"molecule": "CCC(=O)NC(c1ccccc1Cl)c1cc(Cl)c2cccnc2c1O", "note": "(configuration not stated)", "viability index": 0.86}
{"molecule": "CC(C)c1ccc2c(c1)c1c3c([n+](C)ccn32)CCC1", "viability index": 1.22}
{"molecule": "Oc1ccc(-c2cncnc2)cc1CNC1CCN(Cc2ccccc2)CC1", "viability index": 1}
{"molecule": "Cc1ccc(-c2nc3cc(NC(=O)c4ccc([N+](=O)[O-])o4)ccc3o2)cc1Br", "viability index": 0.0755}
{"molecule": "O=S(=O)(c1ccc(Cl)cc1)N1CCN(C(=S)NCc2ccco2)CC1", "viability index": 0.959}
